From PubChem BioAssay AID765 (NMMLSC, 2007)
Values without a mark were called inactive. The source made the active and inactive calls. Rule as the data show it: active = inhibition above about 31%; inactive = the rest.

These molecules were tested against N-formyl peptide receptor 2 (Homo sapiens) (UniProt P25090) (assay: FPRL1 fluorescent ligand binding inhibitors, cell-based, flow cytometry, single concentration (AID 765)). Details: FPRL1-expressing cells, active compounds read high; at 5.1 µM unless noted.
Sequence of N-formyl peptide receptor 2 (Homo sapiens) (P25090 whole entry, looked up): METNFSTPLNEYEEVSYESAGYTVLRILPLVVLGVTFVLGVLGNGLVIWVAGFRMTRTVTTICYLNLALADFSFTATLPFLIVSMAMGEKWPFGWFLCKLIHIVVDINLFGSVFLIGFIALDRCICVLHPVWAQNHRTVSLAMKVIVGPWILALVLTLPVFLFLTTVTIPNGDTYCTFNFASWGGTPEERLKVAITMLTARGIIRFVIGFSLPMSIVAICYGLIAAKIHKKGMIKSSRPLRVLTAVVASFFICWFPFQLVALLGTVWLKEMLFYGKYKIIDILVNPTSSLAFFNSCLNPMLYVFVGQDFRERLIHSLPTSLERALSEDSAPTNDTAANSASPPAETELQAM
With `CCOC(=O)N1CCN(c2nc(-c3ccccc3Cl)c3cc(Br)ccc3n2)CC1` the inhibition was -4.5% [at 4.7 µM]. `COc1ccc(-c2cn3cccnc3n2)cc1NC(=O)c1ccc(Br)o1` showed an inhibition of -10% [at 5.4 µM]. `FC(F)(F)c1cc(-c2ccco2)nc(N2CCN(C(c3ccccc3)c3ccccc3)CC2)n1` was tested, and the inhibition was -10.5% [at 4.8 µM]. In the case of `COc1ccc(-c2cc(-c3ccc(F)cc3)nc(N3CCN(C)CC3)n2)cc1`, the inhibition is reported as -2.6% [at 5.9 µM]. In the case of `COc1ccc(-c2cc(C(F)(F)F)nc(N3CCN(Cc4ccccc4)CC3)n2)cc1OC`, the inhibition is reported as 69.2% [at 4.9 µM] (active). `CN1CCN(c2nc(-c3ccccc3)c3cc(Cl)ccc3n2)CC1` was tested, and the inhibition was -15% [at 6.6 µM]. `CCC(CC)C(=O)Nc1cc(-c2cn3cccnc3n2)ccc1OC` gave an inhibition of 11.5% [at 6.6 µM]. In the case of `FC(F)(F)c1cc(-c2ccccc2)nc(N2CCN(c3ccccc3)CC2)n1`, the inhibition is reported as -10.6% [at 5.8 µM]. Molecule `COc1ccc(-c2cn3cccnc3n2)cc1NC(=O)c1cc(C)cc(C)c1` has an inhibition of 4.9% [at 6 µM]. Work on `COc1ccc(-c2cn3cccnc3n2)cc1NC(=O)CCCc1ccccc1` yielded an inhibition of -8.7% [at 5.8 µM]. Work on `CC(=O)N1CCN(c2nc(-c3ccccc3)c3ccccc3n2)CC1` yielded an inhibition of -11.2% [at 6.7 µM]. `COc1cccc(-c2cc(C(F)(F)F)nc(N3CCN(c4ccccc4OC)CC3)n2)c1` showed an inhibition of -10.4% [at 5 µM].
